According to PubChem BioAssay:
Where “and” joins values, the source holds several entries; their conditions need not be identical. Equal values may be shown once.

assay: probe aNOTCH3 binding on compound microarray – biochemical, small-molecule microarray, 635/667 nm fluorescence, primary screen (AID 1120); settings: higher = more signal;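 note: probe is a biotin-tagged antibody raised against NOTCH3 rather than NOTCH3 protein; score merges spot fluorescence near 667 nm with spot signal to noise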

SMILES | composite z-score
CC(C)=NOC[C@@H](O)COCc1ccco1 | -0.0328
COC(=O)C1=C(C)N(Cc2ccccc2)C2=C(C(C)=O)C[C@@](O)(C(=O)OC)C(=O)N2[C@@H]1c1ccccc1 | -0.0895 and 0.0597
COC(=O)[C@@]1(Cc2ccc(OC)cc2)[C@H]2c3cc(C(=O)N(C)C)n(Cc4ccc(O)c(OC)c4)c3C[C@H]2CN1C(=O)c1ccccc1 | 0.359 and 0.68
C=CC[C@H](O)c1ccc(OCCO)cc1 | -0.382 and -0.319
CC(C)=NO[C@@H](C)c1cc(-c2c(C)cc(C)cc2C)no1 | -0.181
C[N+](C)(C)CCCCNC(=O)[C@H]1C[C@H]2C(=O)N[C@@H](CCCC[N+](C)(C)C)C(=O)N2[C@H]1c1ccc(O)cc1 | -0.0947 and 0.0311
C[C@@]1([C@@H](NC(=O)Cc2ccccc2)c2ccc(-c3ccccc3)cc2)C[C@H]1C1CCCCC1 | 0.767 and 1.49 and -0.137
CCN1C(=O)[C@H]2[C@H]3[C@H](O)[C@H](O)CC(=NOC)[C@@H]3CC[C@H]2C1=O | 0.0297
O=C1NC(=O)C2C1C=CC(C(O)c1ccc([N+](=O)[O-])cc1)N2Nc1ccc(Cl)cc1Cl (stereo not given) | 0.0597 and 0.133
C=C[C@H](C)[C@@H](O)c1ccc(OCCO)cc1 | -0.494 and -0.481
CC(C)CON=C1C[C@@H](O)[C@@H](O)[C@@H]2[C@@H]3C(=O)N(c4cccc(Oc5ccccc5)c4)C(=O)[C@@H]3CC[C@H]12 | -0.0077
CO[C@H]1COC(=O)CC=C[C@@H](C)COC(=O)[C@H](CCSC)NC(=O)CC=C[C@@H]1C | 0.0311 and -0.0043
C=C[C@@H](OC)[C@H](O)c1ccc(OCCO)cc1 | -0.323 and -0.465
CCOC(=O)c1ccc(NC(=O)O[C@H]2[C@H](OC(=O)Nc3ccccc3)[C@@H](OC(=O)Nc3ccccc3)[C@@H](OC)O[C@@H]2CO)cc1 | 0.228 and 0.318
C=CCN(C(=O)C(c1cccs1)N(CCOCCO)C(=O)/C=C\C(=O)O)c1ccc(OC)cc1 (stereo not given) | -0.212 and -0.312
C#CCN1C(/C=C/c2ccccc2)C(=O)OC[C@H]1c1ccccc1 (stereo not given in full) | -0.0766 and 0.228
CO[C@@H]1COC(=O)CC=C[C@H](C)COC(=O)[C@H](C)NC(=O)CC=C[C@H]1C | -0.1
Cc1cc2c(nc1C)CCCN2CC(O)CN1CCCc2nc(-c3ccc(Br)cc3)ccc21 (stereo not given) | 0.569 and 0.969
C=CCN(CCCCC)C(=O)C(c1cccs1)N(CCOCCO)C(=O)/C=C\C(=O)O (stereo not given) | -0.554 and -0.488
COc1ccc(-c2ccc3c(n2)CCCN3CC(O)CN2CCCc3nc(-c4ccc(Br)cc4)ccc32)cc1 (stereo not given) | 0.448 and 0.392

SMILES | composite z-score
C=C[C@H](OC)[C@@H](O)c1ccc(OCCO)cc1 | -0.437 and -0.465
C=CCN(C(=O)C1N(CCCCCCO)C(=O)C2C(C(=O)O)C3C=CC21O3)c1ccc(OC)cc1 (stereo not given) | -0.577 and -0.287
O=C1C[C@]2(c3ccc([N+](=O)[O-])cc3)C(=O)N(Cc3ccccc3)c3cc(CO)ccc3[C@H]2N1C1CCCCC1 | -0.0627 and 0.13
C=CCN(C(=O)C1N(c2c(Cl)cccc2CO)C(=O)C2C(C(=O)O)C3C=CC21O3)c1ccc(OC)cc1 (stereo not given) | -0.786 and -0.515
C=CCN(C(=O)C1N(CCOCCO)C(=O)C2C(C(=O)O)C3C=CC21O3)C(C)(C)C (stereo not given) | -0.465 and -0.469
COC(=O)C1=C2N(Cc3ccccc3)C(C)=C(C(=O)OC)[C@@H](c3ccccc3)N2C(=O)[C@](O)(C(=O)OC)C1 | 0.0349 and -0.063
O=c1n(-c2ccccc2)c(=O)n2n1CC[C@@H]1C(=NOC[C@@H](O)COCc3ccco3)[C@H]3O[C@H]3[C@@H](O)[C@@H]12 | -0.173 and -0.268
CC(CO)N1C(=O)[C@@H]2C3C(=O)OCCC=C[C@H]3OC23C=CCN(c2ccc(Cl)cc2)C(=O)[C@@H]13 (stereo not given in full) | -0.33 and 0.0749
CC(C)[Si]1(C(C)C)OCc2cc(CCCc3cc4c(c(CCc5ccccc5)n3)[Si](C(C)C)(C(C)C)OC4)nc(CCc3ccccc3)c21 | -0.124 and -0.0578
C=CCN(Cc1ccccc1)C(=O)C1N(CCOCCO)C(=O)C2C(C(=O)O)C3C=CC21O3 (stereo not given) | -0.611 and -0.41
C[N+](C)(C)CCCCCCNC(=O)[C@H]1C[C@H]2C(=O)N[C@@H](CCCC[N+](C)(C)C)C(=O)N2[C@H]1c1cccc(OCCO)c1 | -0.0647 and 0.203
CCCCCN1CC=CC23O[C@@H]4C=CCCOC(=O)C4[C@H]2C(=O)N(C(C)CO)[C@@H]3C1=O (stereo not given in full) | -0.536 and -0.0416
O=C1[C@H]2[C@H]3[C@H](O)[C@H](O)CC(=NOCc4ccccc4)[C@H]3CC[C@H]2C(=O)N1Cc1ccccc1 | -0.136
CO[C@H]1COC(=O)CC=C[C@H](C)[C@H](OC)COC(=O)[C@@H](C)COC(=O)CC=C[C@@H]1C | -0.0984 and -0.0932
CN1C(=O)C2CC=C([C@H]3Oc4ccccc4S(=O)(=O)N4CCC[C@@H]34)CC2C1=O (stereo not given in full) | -0.182 and -0.173
C[C@@H](ON=C1[C@H]2CCn3c(=O)n(-c4ccccc4)c(=O)n3[C@H]2[C@H](O)[C@@H]2O[C@H]12)c1cn([C@H](CO)Cc2ccccc2)nn1 | -0.216
CCOC(=O)C[C@H]1[C@H](OC(=O)c2ccccc2-c2ccccc2)[C@@H](NC(=O)Cc2ccc(OC)cc2)c2cc(OCCCO)ccc2N1C(=O)c1ccc2ccccc2n1 | -0.0347 and -0.0608
CCOC(=O)[C@H](CC(C)C)NC(=O)CCC1CC(OC(=O)NCc2cccc3ccccc23)CC2(CCCC(COC(=O)NCc3ccccc3)O2)O1 (stereo not given in full) | -0.155
Cc1ccc(S(=O)(=O)N[C@@H]2COC(=O)CC=C[C@@H](C)[C@@H]3C=C[C@H](O)[C@@H](COC(=O)CC=C[C@H]2C)O3)cc1 | 0.0426 and -0.161
CO[C@@H]1COC(=O)[C@H](Cc2ccccc2)NC(=O)CC=C[C@@H](C)[C@H](OC)COC(=O)[C@@H](C)NC(=O)CC=C[C@H]1C | 0.0522 and -0.023
